High-throughput results as filed in PubChem.
NR1D1 modulator: modulators of Rev-erb alpha DNA binding, primary screen, biochemical, FITC-DNA, fluorescence polarization, uHTS; Rev-erbα–FITC-DNA binding, 90 min; activity, % at 10 µM; 0.79% of 370,000 active; AID 1259318, 2017;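 active = activity above about 14%, limit read from the data; passing the limit was not always enough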;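 note: 0% = DMSO wells with 35 nM protein and 100% = DMSO wells with 750 nM protein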
PP1 counter: PP1-alpha phosphatase inhibitors, primary screen, counter-screen for PP5 inhibitor project, biochemical, fluorescence, OMFP substrate, single point; purified PP1alpha; inhibition, % at 6.7 µM; 0.9% of 320,000 active;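 active = inhibition above the mean inhibition of all tested compounds plus 3 SD, computed separately for each screening campaign, cut at about 15% in these data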
Target sequence (P62136 whole entry, looked up): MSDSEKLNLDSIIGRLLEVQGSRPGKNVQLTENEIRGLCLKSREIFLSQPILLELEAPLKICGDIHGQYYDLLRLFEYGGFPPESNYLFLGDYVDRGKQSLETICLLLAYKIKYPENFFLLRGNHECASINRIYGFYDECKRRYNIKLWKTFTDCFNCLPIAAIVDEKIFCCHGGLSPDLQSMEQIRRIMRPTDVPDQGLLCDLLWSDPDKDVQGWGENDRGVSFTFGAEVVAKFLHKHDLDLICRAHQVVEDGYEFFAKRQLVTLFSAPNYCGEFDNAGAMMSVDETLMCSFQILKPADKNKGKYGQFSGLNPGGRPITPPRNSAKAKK
PG9 binder: binders of HIV-1 gp120 antibody PG9, primary screen, biochemical, TR-FRET; HIV-1 gp120 / PG9 antibody interaction; TR-FRET gp120-PG9 antibody binding; inhibition, % at 6.7 µM; 0.43% of 360,000 active; in the data active = inhibition above about 8.5%
KLK7 zymogen act: proKLK7 zymogen activators, primary screen, biochemical, fluorescence intensity; 0.9% of 370,000 active; Kallikrein-7 (Homo sapiens), P49862; activation, % at 7 µM; purified proKLK7, EDANS-DABCYL substrate fluorescence; 100% is mature enzyme control, 0% vehicle;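 active = activation above the mean of all tested compounds plus 3 SD, computed per campaign excluding outliers beyond control limits, cut at about 13% in these data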
JMJD2C inh: inhibitors of GASC-1 histone demethylase, primary screen, biochemical, fluorescence, DELFIA europium; Lysine-specific demethylase 4C (Homo sapiens), Q9H3R0; GST-JMJD2C(1-420) H3K9me3 demethylation; inhibition, % at 2.35 µM; 0.069% of 330,000 active; AID 2099, 2009;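 active = more than half of a compound's replicate wells show inhibition beyond 50%, single wells judged on their own value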;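 note: signal counts dimethyl H3K9 product captured on neutravidin plate; 0% = median of DMSO wells and 100% = 0.3 times that DMSO median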
PP5 primary: PP5 phosphatase inhibitors, primary screen, biochemical, fluorescence | Serine/threonine-protein phosphatase 5 (Homo sapiens), P53041 | purified PP5c, OMFP substrate fluorescence | inhibition, % at 6.7 µM | 0.18% of 320,000 active;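 active = inhibition above the campaign's mean inhibition across all tested compounds plus 3 SD, cut at about 9.5% in these data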;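 note: 0% = DMSO only and 100% = 100 µM cantharidin control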
NR1D1 mod conf: modulators of Rev-erb alpha DNA binding, confirmation, biochemical, FITC-DNA, fluorescence polarization, single point; shares compounds with NR1D1 modulator; AID 1259319, 2017; 90 min; 61% of 3,000 active; activation, % at 25 µM;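 active = activation at or above a set limit, or at least 3 SD above the negative control mean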;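 note: 0% = 35 nM protein with DMSO and 100% = 750 nM protein high control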
RORg DNA counter: modulation of RORgamma DNA binding, dose response, counter-screen for Rev-erb alpha modulator project, biochemical, fluorescence polarization, FITC-DNA; shares compounds with NR1D1 modulator; purified RORgamma protein-FITC-DNA binding; IC50, µM; 8% of 910 active; AID 1259320, 2017;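 active = Compounds whose fitted half-maximal concentration for disrupting protein-DNA binding is below 10 micromolar; the record names Rev-erb in its text, so the target is in doubt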
An asterisk follows results filed as active; i = inactive; x = not tested or not shown. Hits are enriched below; roughly 2.8% of the tested compounds scored in any of these assays.

SMILES	NR1D1 modulator	PP1 counter	PG9 binder	KLK7 zymogen act	JMJD2C inh	PP5 primary	NR1D1 mod conf	others
COc1ccc(NC(=O)COc2nc3ccccc3nc2N2CCOCC2)c(OC)c1	23.9*	-1.1	-3.8	0.2	-35.7	2.9	10.4
CCc1cc2c(C)ccc(C)c2nc1SCC(=O)Nc1cc(C)on1	23.9*	1.0	2.9	0.0	3.3	3.4	8.1
CS(=O)(=O)c1ccc(-c2nnc(NC(=O)c3ccc(S(=O)(=O)N4CCCC4)cc3)o2)cc1	0.1	2.7	-1.0	0.0	10.8	-0.4	x
Cc1cccc(NC(=O)C2CCCN2S(=O)(=O)c2cccnc2)c1C (centres undefined)	-0.9	x	x	0.9	x	x	x
CC(=O)c1ccc(N2CCN(S(=O)(=O)c3cc(-c4cc(C)no4)ccc3C(C)C)CC2)cc1	25.8*	15.1	1.2	-3.7	-2.6	3.9	21.6*
CSc1ccc(-c2ccc3c(c2)c(Sc2ccccc2)c(-c2ccccc2)n3C)cc1	17.5*	x	-0.9	-0.7	x	x	24.9*
CCN(CC)c1ccc2cc(C(=O)NCc3ccc(F)cc3)c(=N)oc2c1	39.8*	0.3	-3.2	-0.3	-3.5	1.8	32.5*	RORg DNA counter=>40
O=C(CSc1nnc(-c2cccc(Cl)c2)n1Cc1ccco1)c1ccc(F)cc1	-5.8	x	x	0.1	x	x	x
C[C@@H]1CN(c2ccc(N3CCNC[C@@H]3C)cc2C#N)CCN1Cc1ccccc1	-1.4	x	-2.6	4.1	x	x	x
C[C@@H]1CCCN1c1cccc2c1S(=O)(=O)N1CC[C@@H](C1)O2	2.4	x	x	-0.7	x	x	x
COc1cccc(CO[C@H]2C=C[C@@H](c3ccccc3)O[C@@H]2CO)c1	5.8	x	x	0.0	x	x	x
O=C(NC1CC1)C1Nc2ccc(OC(F)(F)F)cc2C2C=CCC12 (centres undefined)	-5.7	-0.5	-0.4	1.0	37.7	0.9	x
COc1ccccc1N/C(N)=N/c1nc(CSc2ccc(C)cc2)cc(=O)[nH]1	31.4*	2.9	1.1	-0.2	3.1	2.4	34.5*	RORg DNA counter=>40
COC(=O)c1ccc2c(=O)n3c(nc2c1)SCC(c1ccccc1)=N3	80.2*	0.7	0.3	-1.0	7.2	1.4	4.1
COc1ccc(/C=N/NC(=O)Nc2cccc3nsnc23)c(OC)c1	68.1*	-0.7	-0.7	0.5	0.0	0.3	23.6*
NC(=O)c1c(N)[nH]c(C(=O)c2ccccc2)c1-c1ccccc1C(F)(F)F	-0.3	x	x	x	x	x	x
Cc1cccc(Cl)c1-n1nnnc1C1(C)CSCC(=O)N1Cc1ccc(F)cc1 (centres undefined)	4.2	x	x	0.3	x	x	x
CC(C)Cc1nc2sc3c(SCC(N)=O)ncnc3c2c2c1CCC2	368.6*	-2.9	-0.2	-0.4	x	-1.1	567.8*	RORg DNA counter=i
O=C(Nc1cc([N+](=O)[O-])ccc1O)NC1CCS(=O)(=O)C1 (centres undefined)	15.8*	-4.2	-3.4	0.7	1.7	3.6	14.7*
CCN(CC)S(=O)(=O)c1ccc2[nH]cc(C(=O)NCCCN3CCCCC3C)c(=O)c2c1 (centres undefined)	26.9*	1.2	-1.2	-6.4	-0.7	3.6	2.1
O=C(Nc1ccc(N2CCOCC2)c(S(=O)(=O)Nc2ccccc2Cl)c1)c1ccccc1	3.2	-2.7	3.0	0.2	2.1	2.7	x
O=C(Nc1nc(-c2ccc([N+](=O)[O-])cc2)cs1)C1=COCCO1	-7.3	x	-1.0	-0.3	x	x	x
